Laboratory results: PubChem BioAssay AID1347426 (Functional Genomics Laboratory (NCATS/FGL), 2020)
In all, about 31,000 sequences went through this assay and about 1,400 (4.5%) were called active. Shown is part of a subset that was picked to be rich in actives. Values without a mark were called inactive.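 The calls were made as follows: active = median seed-adjusted z-score above 1 or below -1; inactive = the rest.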

Experiment: Novel Modifiers of Survival Motor Neuron (SMN) Protein: Gene Identification via Genome-wide siRNA Screen
Conditions: HEK293T SMN2-luciferase reporter, siRNA knockdown, 72 h; actives lie on both sides
From the text: Spinal muscular atrophy (SMA) is the most common neuromuscular autosomal recessive disorder and one of the leading genetic causes of infant death. SMA results from mutations inducing loss of function or deletion in the survival of motor neuron-1 gene (SMN1), leading to deficiency of the survival motor neuron (SMN) protein. Although a second nearly identical gene, SMN2, is retained in humans, its expression primarily produces an aberrantly spliced isoform that is largely unstable and quickly degraded. We performed a genome-wide RNAi screen using a cell-based reporter assay to identify genes and pathways that modulate SMN protein stability. The screen identified over 200 genes that led to the greatest increase or decrease in luciferase expression.
Using HEK293T cells stably expressing a luciferase reporter that combines the promoter and splicing based cassettes in tandem with the major portion of the native SMN2 cDNA with luciferase, we performed a genome-wide RNAi screen to identify modulators of SMN protein levels. Luciferase is expressed when full-length SMN protein is generated with luminescence signal proportional to SMN protein levels. Our luciferase-based reporter assay was used to screen Ambion Silencer Select Human Druggable Genome siRNA library (10418 genes, 3 unique siRNAs per gene) using lipid-based reverse transfection.
Briefly, 1 pmol of each siRNA was spotted to a well of a 384-well plate (Corning, Corning, NY) and 20 microL of serum-free DMEM containing […] of Lipofectamine RNAiMax (Life Technologies, Carlsbad, CA) was then added to each well. Transfected cells were maintained at 37 degrees C in 5% CO2 for 72 hours, 20 microL of ONE-Glo Reagent (Promega) was added to wells for luciferase quantification. Raw luminescence reads were normalized to Ambion(R) Silencer(R) Negative Control #2 siRNA, then log10 transformed. A robust statistical measure of median absolute deviation (MAD) to standardize siRNA activities from each screen. Common Seed Analysis was used to help prioritize clean hits as opposed to those appearing to arise from seed based off-target effects. Candidate modulators were defined as the genes having a MAD score greater than 1.0 or less than -1.0.
Sequence GCACGUACCGCUUCGAAAATT against SLC4A10 has a median seed-adjusted z-score of 0.026. For CUUUCCGUGUGAAAUCAAATT against ZNF761, the median seed-adjusted z-score was 0.291. Sequence CCCAAGAACUGCUACGUCATT against SMPD2 has a median seed-adjusted z-score of -0.406. GGUCUGUUCUGCAAGCACATT against PARVG gave a median seed-adjusted z-score of 0.321. Sequence GGUUUGGAAUGUUCGAGUUTT against SLC25A1 has a median seed-adjusted z-score of 0.252. In the case of GGGAAGCCGCCUAUACCAATT against TK1, the median seed-adjusted z-score is reported as -0.0562. Work on GAGCCGUACUAUGACCUGATT against SSTR2 yielded a median seed-adjusted z-score of -0.162. In the case of “GGAUCUACGUGUACGUCAATT against LPAR3”, the median seed-adjusted z-score is reported as -0.3. CAAUCGUCCAAUGAUCUUATT against PCDHB1 gave a median seed-adjusted z-score of 0.342. In the case of CCAUGUACGUCAUCCCAUUTT against PCK1, the median seed-adjusted z-score is reported as -0.401. With GGCUUGAGAGCUUACAUCATT against PPP2R5C the median seed-adjusted z-score was 1.14 (active). In the case of GACUUUCACAGUUCACCGATT against KCTD3, the median seed-adjusted z-score is reported as 0.603. In the case of CAACCUUUCACUGCAAUGATT against NAT8, the median seed-adjusted z-score is reported as -0.228. For CAUUGUAGAUUACUCAGAATT against RHOT1, the median seed-adjusted z-score was -0.189. For CAGUUGUCCUUGUGGAUAATT against TTF1, the median seed-adjusted z-score was 1.76 (active). In the case of GCAUCUACAUGACCAACCUTT against GPR35, the median seed-adjusted z-score is reported as -1.46 (active). Sequence CAAGGGUAUUAUUCGAGUUTT against PPP1R3A has a median seed-adjusted z-score of -0.241. For GGACUGAGCUUCUCAAUGUTT against FOLR1, the median seed-adjusted z-score was -1.31 (active). AGACGGUGACUUACAAAAATT against ARF6 gave a median seed-adjusted z-score of -0.805. In the case of CAUUGGAAUUCUUUCAAUATT against APTX, the median seed-adjusted z-score is reported as -0.131. Work on CGGUAAAUGUCACUCGUGATT against PRKG1 yielded a median seed-adjusted z-score of 0. With GUAUCAGCAUUGAUAGAUATT against GPR21 the median seed-adjusted z-score was 0.246. With GGAUGACAUUAGCAGGUAUTT against ERCC6 the median seed-adjusted z-score was 0.0421. With GCAACGUGUUGAUGAUGCATT against ADAD1 the median seed-adjusted z-score was -0.0795. In the case of CAUUUAUGACAAUCGGAUATT against OGT, the median seed-adjusted z-score is reported as 0.411. With GGACUCUUCUUUAGCUUUATT against TSPAN31 the median seed-adjusted z-score was -1.13 (active). CCGUAAAGCUGCAUUAGAATT against CUGBP1 gave a median seed-adjusted z-score of 0.086. In the case of GGCAAGAUCUGUACCGUGATT against HPN, the median seed-adjusted z-score is reported as -0.0237. GAAACAGUGCUGAAGCCUUTT against RYBP gave a median seed-adjusted z-score of 0.831. With GCAUGUACGACCAAUGUAATT against NR3C1 the median seed-adjusted z-score was -0.47.
